Out of some 400,000 compounds screened, about 1,900 (0.47%) were called active. Not shown: some 14% with an inconclusive outcome. No rule for the calls is given here. Shown is part of a subset that was picked to be rich in actives.
The compounds below were run against Ataxin-2 (Homo sapiens) (UniProt Q99700) (assay: qHTS for Inhibitors of ATXN expression.).
Assay type: functional

Ataxin-2 (Homo sapiens), sequence (Q99700 whole entry): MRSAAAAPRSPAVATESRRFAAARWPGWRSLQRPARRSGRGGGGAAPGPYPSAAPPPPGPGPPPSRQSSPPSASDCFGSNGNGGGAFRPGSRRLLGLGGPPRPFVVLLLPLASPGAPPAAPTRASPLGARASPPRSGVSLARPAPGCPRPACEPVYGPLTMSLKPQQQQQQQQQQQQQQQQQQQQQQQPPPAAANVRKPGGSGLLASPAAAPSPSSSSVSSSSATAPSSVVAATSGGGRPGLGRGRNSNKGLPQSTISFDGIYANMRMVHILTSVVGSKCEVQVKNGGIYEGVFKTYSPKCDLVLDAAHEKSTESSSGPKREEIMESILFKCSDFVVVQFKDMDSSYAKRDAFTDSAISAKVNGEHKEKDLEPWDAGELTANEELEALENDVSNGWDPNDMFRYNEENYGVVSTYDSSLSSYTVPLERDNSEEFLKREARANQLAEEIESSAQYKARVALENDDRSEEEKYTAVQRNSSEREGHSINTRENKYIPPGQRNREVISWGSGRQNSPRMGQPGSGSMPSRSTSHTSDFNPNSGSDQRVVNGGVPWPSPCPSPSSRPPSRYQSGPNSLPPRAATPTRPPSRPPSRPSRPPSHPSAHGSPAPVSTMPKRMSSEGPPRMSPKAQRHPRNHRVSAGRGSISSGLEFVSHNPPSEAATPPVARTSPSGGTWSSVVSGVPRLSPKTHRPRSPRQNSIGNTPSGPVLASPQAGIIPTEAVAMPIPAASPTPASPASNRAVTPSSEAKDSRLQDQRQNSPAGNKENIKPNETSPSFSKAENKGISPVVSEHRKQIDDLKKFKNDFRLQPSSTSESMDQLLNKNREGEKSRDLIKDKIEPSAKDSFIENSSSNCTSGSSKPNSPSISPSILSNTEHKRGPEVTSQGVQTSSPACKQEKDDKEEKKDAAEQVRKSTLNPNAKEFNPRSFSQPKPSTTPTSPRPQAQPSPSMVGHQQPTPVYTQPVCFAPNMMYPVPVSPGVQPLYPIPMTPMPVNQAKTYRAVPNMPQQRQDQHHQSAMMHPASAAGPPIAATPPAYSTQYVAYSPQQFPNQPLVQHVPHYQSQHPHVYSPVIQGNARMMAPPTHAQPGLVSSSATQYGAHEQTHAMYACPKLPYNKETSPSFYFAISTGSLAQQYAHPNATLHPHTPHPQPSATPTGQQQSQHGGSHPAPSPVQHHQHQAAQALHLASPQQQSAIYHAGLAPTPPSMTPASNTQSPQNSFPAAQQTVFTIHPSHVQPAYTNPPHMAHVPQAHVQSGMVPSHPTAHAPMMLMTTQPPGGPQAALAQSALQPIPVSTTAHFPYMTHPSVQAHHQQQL

SMILES	Potency
CCOC(=O)c1c(N)n(Cc2ccco2)c2nc3ccccc3nc12	inactive
O=[N+]([O-])c1ccc(Sc2nc3ccccc3o2)c([N+](=O)[O-])c1	25.1 µM (active)
CC/C(=C(\c1ccc(O)cc1)c1ccc(OCCN(C)C)cc1)c1ccccc1	39.8 µM (active)
CC(C)OC(=O)c1c(N)n(CC2CCCO2)c2nc3ccccc3nc12 (stereo not drawn)	inactive
N=C(N)N/N=C/c1ccc(N(c2ccccc2)c2ccccc2)cc1	inactive
Cc1cc(C)cc(N2C(=O)NC(=O)/C(=C\c3cc(C)n(C)c3C)C2=O)c1	inactive
C[C@@H]1O[C@H](O[C@H]2C[C@@H](O)[C@@]3(CO)[C@H]4[C@@H](O)C[C@]5(C)[C@@H](C6=CC(=O)OC6)CC[C@]5(O)[C@H]4CC[C@]3(O)C2)[C@@H](O)[C@H](O)[C@@H]1O	0.0891 µM (active)
COc1ccc(NC(=O)c2cccn(Cc3ccc(Cl)cc3)c2=O)c(OC)c1	inactive
CC(C)(C)n1nnnc1C(c1cc2ccccc2o1)N1CCC2(CC1)C(=O)NCN2c1ccccc1 (stereo not drawn)	39.8 µM (active)
COc1ccc2c(c1)NP(=S)(Oc1ccccc1)N2 (stereo not drawn)	inactive
COc1ccccc1N1CCN(C(=O)c2cc3c(-c4ccccc4F)nn(C)c3s2)CC1	35.5 µM (active)
Oc1nc2ccccc2n1C1CCN(C(c2cc3ccccc3o2)c2nnnn2Cc2ccccc2)CC1 (stereo not drawn)	10 µM (active)
O=C(Nc1cccc2ncccc12)c1ccccc1Cl	inactive
C=CCc1ccccc1OCCn1c(C2CC(=O)N(Cc3ccc(F)cc3)C2)nc2ccccc21 (stereo not drawn)	39.8 µM (active)
CCCCCCCCN1C(=O)[C@H](CC(=O)NCCc2ccccc2OC)C[C@@]2(C(=O)OC)CCCCC=C12	25.1 µM (active)
O=C1C2(Cl)C3(Cl)C4(Cl)C(Cl)(Cl)C5(Cl)C3(Cl)C1(Cl)C5(Cl)C24Cl (stereo not drawn)	39.8 µM (active)
CCOC(=O)[C@]12Cc3ccccc3[C@H]1N(C)C(=O)c1cc(OC)ccc12	31.6 µM (active)
C=C1C(=O)O[C@@H]2C[C@@H](C)[C@H]3C=CC(=O)[C@]3(O)C[C@@H]12	22.4 µM (active)
Cc1ccc(N/N=C/C=C/c2ccco2)cc1	inactive
CCCCn1c(N)c(C(=O)OCCOC)c2nc3ccccc3nc21	inactive
CCC(C)NC(=O)c1c(N)n(CC2CCCO2)c2nc3ccccc3nc12 (stereo not drawn)	inactive
COCCNC(=O)c1c(NC(=O)c2ccco2)n(Cc2ccccc2)c2nc3ccccc3nc12	inactive

SMILES	Potency
CC(C)(C)C(=O)c1cn(Cc2ccccc2)c2ccccc12	inactive
COc1ccc2[nH]c(C)c(CCNCc3cn(C)c4ccccc34)c2c1	17.8 µM (active)
Oc1nc2ccccc2n1C1CCN(C(c2cccs2)c2nnnn2Cc2ccccc2)CC1 (stereo not drawn)	22.4 µM (active)
CCOc1ccc(N/C=C2/C(=O)NC(=S)N(Cc3ccccc3)C2=O)cc1	inactive
CCOc1ccc(C(=O)Nc2cccc(C(=O)OCc3cc(=O)n4nc(C5CC5)sc4n3)c2)cc1	3.55 µM (active)
COc1ccc(-n2nnnc2C(c2ccnc3ccccc23)N2CCC3(CC2)C(=O)NCN3c2ccccc2)cc1 (stereo not drawn)	39.8 µM (active)
CCCCCn1c(=O)c(C(=O)Nc2ccccc2Cl)c(O)c2ccccc21	inactive
COCCNC(=O)c1c(N)n(CCC(C)C)c2nc3ccccc3nc12	inactive
Cc1nc2cc(OC(=O)N(C)Cc3cccc(-c4ccncc4)c3)ccc2s1	39.8 µM (active)
COc1ccc(Br)cc1CNCCc1ccc2c(c1)OCO2	inactive
NNC(=O)CN1C(=O)CN=C(c2ccccc2)c2cc(Br)ccc21	inactive
Cc1ccccc1NC(=NCCCN1CC1)Nc1ccccc1C	9.47 µM (active)
CCN(C(=O)COC(=O)c1cn(C)c2ccccc12)c1ccc(F)cc1	inactive
CN1CC[C@@]2(C)c3cc(O)ccc3N(C)C12 (stereo partly drawn)	28.2 µM (active)
CCN1C(=O)C(=CNNC(=O)c2ccncc2)C(=O)N(CC)C1=S	inactive
CC[n+]1c(C=CN(C)c2ccccc2)sc2ccc(Cl)cc21	17.8 µM (active)
CC[n+]1c(/C=C/C=C/c2ccc(N(C)C)cc2)sc2ccccc21	5.32 µM (active)
Clc1ccc2c(c1)C(OC1CN3CCC1CC3)c1ccccc1CS2 (stereo not drawn)	28.2 µM (active)
COc1ccc(-n2c(/C=C/c3ccc(O)c(O)c3)nc3ccccc3c2=O)cc1	inactive
Nc1c(C(=O)NCc2ccco2)c2nc3ccccc3nc2n1Cc1ccccc1	inactive
COc1ccc(CN2Cc3cnnn3-c3ccccc3C2C#N)cc1 (stereo not drawn)	12.6 µM (active)
c1ccc(-c2cc(-c3ccccc3)[n+](-c3ccccc3)c(-c3ccccc3)c2)cc1	25.1 µM (active)

SMILES	Potency
CCC(C)NC(=O)c1c(N)n(CCCOC)c2nc3ccccc3nc12 (stereo not drawn)	inactive
O=C1NC(=S)NC(=O)C1=NNc1ccc2c(c1)OCCO2	44.7 µM (active)
Oc1nc2ccccc2n1C1CCN(C(c2ccccc2OC(F)(F)F)c2nnnn2-c2ccc3c(c2)OCCO3)CC1 (stereo not drawn)	39.8 µM (active)
CC[C@@H](O)C[C@H]1CCC[C@@]2(C[C@@H]3OC(=O)/C=C/[C@@](C)(O)[C@@H](O)[C@H](C)[C@@H](O)[C@H](OC4CCC(N(C)C)C(C)O4)[C@@H](O)[C@](C)(O)CCCCC/C=C/[C@@H]4CC(C)(C)O[C@@]4(O)C[C@H](O2)[C@H]3C)O1 (stereo partly drawn)	2.99 µM (active)
CCCNC(=O)c1c(N)n(CC2CCCO2)c2nc3ccccc3nc12 (stereo not drawn)	inactive
COc1cccc(C(=O)NCc2nc(-c3cccc(NC(=O)c4ccoc4C)c3)oc2C)c1OC	28.2 µM (active)
O=c1cc(C(F)(F)F)c2cc3c4c(c2o1)CCCN4CCC3	inactive
Cc1n[nH]c2ccc(-c3cncc(OC[C@@H](N)Cc4c[nH]c5ccccc45)c3)cc12	11.2 µM (active)
CC(C)OCC(O)CN1CC2C[C@@H](C1)Cn1c2cccc1=O (stereo partly drawn)	inactive
CCCCN1C(=O)NC(=O)/C(=C(O)\C=C\c2c[nH]c3ccccc23)C1=O	inactive
COP(=O)(OC)c1nc(-c2ccc([N+](=O)[O-])cc2)oc1N1CCCCC1	inactive
O=C(COc1ccccc1)N1CCN(CCN2C(=O)c3cccc4cccc(c34)C2=O)CC1	inactive
COCCNC(=O)c1c(N)n(Cc2ccco2)c2nc3ccccc3nc12	inactive
CN1CCc2cc3c(cc2[C@@H]1O)OCO3	inactive
C=C1C(=O)O[C@@H]2C[C@@H](C)[C@@H]3C=CC(=O)[C@@]3(C)[C@@H](O)[C@H]12	20 µM (active)
COc1ccc(-c2c/c(=N\CCC(=O)O)c3cc(C)ccc3o2)cc1	inactive
CCOc1ccc(NS(=O)(=O)c2ccc(Cl)c(NN=C3C(=O)NC(=S)NC3=O)c2)cc1Br	28.2 µM (active)
CCCCCn1c(=O)c(C(=O)NCc2ccccc2Cl)c(O)c2ccccc21	inactive
O=C(NN1C(=O)C2C3C=CC(C4CC34)C2C1=O)c1cccc(Br)c1 (stereo not drawn)	inactive
C=C(C=O)CC1CC(O)[C@]2(C)OC3CC4OC5C[C@]6(C)O[C@]7(C)CCC8OC9C[C@]%10(C)OC%11C(C)=CC(=O)OC%11CC%10OC9C[C@@H](C)C8OC7CC6O[C@]5(C)CC5OC5C4OC3CC2O1 (stereo partly drawn)	1.26 µM (active)
CCCC[C@@H](C)C[C@@H](C)C(=O)N(C)[C@@H](CC(C)C)C(=O)N[C@H](C(=O)N(C)[C@H](C(=O)N1C[C@@H](O)C[C@H]1C(=O)N1C(=O)C=C[C@@H]1C)C(C)C)C(C)OC(C)=O (stereo partly drawn)	10 µM (active)
Cc1cc2c(C(F)(F)F)cc(=O)oc2c2c1NCCC2	inactive

SMILES	Potency
O=C(c1ccccc1)C(CN1CCCC1)c1ccccc1 (stereo not drawn)	25.1 µM (active)
Cc1ccc(-c2cc(-c3ccc(C)cc3)[n+](-c3ccccc3)c(-c3ccc(C)cc3)c2)cc1	17.8 µM (active)
CC(=O)OC(C)(C)/C=C/C(=O)[C@](C)(O)[C@H]1[C@H](O)C[C@@]2(C)[C@@H]3CC=C4[C@H](C[C@H](O)C(=O)C4(C)C)[C@]3(C)C(=O)C[C@]12C	39.8 µM (active)
Cc1cc(N(CCCl)CCCl)ccc1C=Cc1ccncn1	inactive
CCCCCCCCn1sccc1=O	25.1 µM (active)
CC[C@@]1(O)C(=O)OCc2c1cc1n(c2=O)Cc2cc3c(NC(=O)CN)cccc3nc2-1	inactive
CN(C)C(=O)Oc1ccc2nnc3ccnn3c2c1	inactive
COc1ccc(C(c2nnnn2Cc2ccccc2)N2CCC(n3c(O)nc4ccccc43)CC2)cc1 (stereo not drawn)	15.8 µM (active)
C/C(NCc1cccnc1)=C1/C(=O)NC(=O)N(c2ccc(Cl)cc2)C1=O	inactive
CCCCCCCSc1cc(OC)c(CCN(C)C)cc1OC	39.8 µM (active)
C[C@@]12CC[C@H]3[C@@H](CC[C@]4(O)C[C@H](O)CC[C@@]34C=O)[C@]1(O)CC[C@@H]2C1=CC(=O)OC1	0.708 µM (active)
CCN(CCCl)c1cc(CN(C)C)cc(NC(=O)c2ccc(C(=O)Nc3cc(CN(C)C)cc(N(CC)CCCl)c3)cc2)c1	20 µM (active)
Nc1ccc2ccc3cccc[n+]3c2c1	inactive
Fc1ccc(CNCCc2ccc3c(c2)OCO3)cc1	inactive
O=C1NC(=S)N(c2ccc(F)cc2)C(=O)/C1=C\c1ccoc1	inactive
Cc1oc(-c2ccccc2Cl)nc1CN1C(=O)CN=C(c2ccccc2)c2cc(Cl)ccc21	44.7 µM (active)
CSCCC(c1nnnn1C1CCCCC1)N1CCC2(CC1)C(=O)NCN2c1ccccc1 (stereo not drawn)	39.8 µM (active)
COCCCn1c(N)c(C(=O)NCc2ccco2)c2nc3ccccc3nc21	inactive
CCC1C(=O)OCC1Cc1cncn1C (stereo not drawn)	inactive
N=C(N)N/N=C/c1cn(-c2ccccc2)nc1-c1cccs1	11.2 µM (active)
COCCCn1c(N)c(C(=O)OC(C)COC)c2nc3ccccc3nc21 (stereo not drawn)	inactive
O=c1ccc2cc(O[C@@H]3O[C@@H](CO)[C@H](O)[C@@H](O)[C@@H]3O)c(O)cc2o1	inactive

Source: ChEMBL document CHEMBL1201862, “PubChem BioAssay data set” (2004)
